From PubChem
Only some compounds are listed: those with a hit (about 2.1% of all), similar ones and a draw of the others.
PfHsp40 yeast = rescue of PfHsp40-mediated yeast toxicity; S. cerevisiae expressing PfHsp40, growth rescue, ATP luminescence; growth rescue, % at 12.5 µM; 340,000 tested, 0.68% active; AID 504582; in the data active = growth rescue above about 28%, passing the limit was not always enough; inconclusive = no clear call, values can overlap the other calls;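 note: yeast W303a lacking pdr1 and pdr3 grown in galactose medium; growth measured after three days at 30 °C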
PrP UTR inh = suppresses PrP 5' UTR mRNA reporter expression; cell-based PrP 5' UTR mRNA reporter, plate reader; inhibition, % (no concentration beside the values); 340,000 tested, 0.35% active; AID 488862; in the data active = inhibition above about 52%; note: 0 = median of the neutral control wells
BJeLR viability = BJeLR cell viability loss; BJeLR (HRASV12) viability, CellTiter-Glo ATP luminescence, 48 h; inhibition, % (test concentration not listed); 300,000 tested, 0.17% active; AID 1554; in the data active = inhibition above about 50%; inconclusive = no clear call, values can overlap the other calls
PrPC TRFRET = inhibitors of human cell surface prion protein PrPC; inhibition, % at 13.8 µM; 370,000 tested, 0.43% active; TR-FRET read-out; P04156; AID 720596; in the data active = inhibition above about 24%; note: 0% = median of the test wells and 100% = reference compound wells
MazEF act = MazEF (E. coli) toxin RNase activation; P0AE70; FAM/BHQ RNA-DNA oligo cleavage fluorescence, 5 h; 350,000 tested, 0.32% active; activation, % at 20 µM; in the data active = activation above about 50%
Target sequence (P0AE70 whole entry, looked up): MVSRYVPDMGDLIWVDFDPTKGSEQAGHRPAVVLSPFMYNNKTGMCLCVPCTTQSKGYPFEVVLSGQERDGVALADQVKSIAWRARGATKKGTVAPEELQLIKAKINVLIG
DUSP3 inh = blocks human VHR1 dual specificity phosphatase. P51452. recombinant VHR phosphatase, pNPP absorbance. inhibition, % at 13.3 µM. 290,000 tested, 0.52% active. AID 1654; in the data active = inhibition above about 50%
Target sequence (P51452 whole entry, looked up): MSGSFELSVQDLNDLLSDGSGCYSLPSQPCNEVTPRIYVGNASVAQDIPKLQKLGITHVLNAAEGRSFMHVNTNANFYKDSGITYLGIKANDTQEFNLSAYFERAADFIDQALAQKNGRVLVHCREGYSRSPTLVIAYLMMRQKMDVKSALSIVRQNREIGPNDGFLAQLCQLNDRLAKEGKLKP
Starred values were filed as active, the others as inactive; ? = inconclusive; . = no result given.

SMILES	PfHsp40 yeast	PrP UTR inh	BJeLR viability	PrPC TRFRET	MazEF act	DUSP3 inh
Cc1ccc(-n2c(SCC(=O)Nc3cccc4ccccc34)nnc2-c2cnccn2)cc1	.	.	.	-4.6	.	.
O=C(CSc1nncc2ccccc12)Nc1ccccc1	0.6	-17.0	-1.9	10.3	9.3	0.5
C#CCN(C)S(=O)(=O)c1ccc(N2CCCC2)cc1Br	.	.	.	-0.2	.	.
CCc1cccc2c(C(=O)COC(=O)c3ccc([N+](=O)[O-])s3)c[nH]c12	37.0*	-12.1	-8.6	-29.9	12.7	-6.9
C#CCOCCOCCOCCNc1nc(N2CCN(C(=O)CCCCCCCCCCNC(=O)[C@H]([C@@H](C)CC)n3cc(CCCCCN)nn3)CC2)nc(N2CCN(C(=O)CCCCCCCCCCNC(=O)[C@H]([C@@H](C)CC)n3cc(CCCCN=C(N)N)nn3)CC2)n1	69.0*	-1.5	.	.	.	.
N#CC(C(=O)CCN1C(=O)C2CC=CCC2C1=O)c1nc2ccccc2[nH]1 (configuration not stated)	-0.1	-14.2	2.3	3.5	-1.6	6.4
COc1cc(SC)ccc1C(=O)Nc1cccc(C2OCCCO2)c1	1.6	-45.9	6.7	-5.7	8.9	-24.8
CCn1c(=N)c(S(=O)(=O)c2ccc(C)cc2)cc2c(=O)n3ccccc3nc21	.	.	-0.1	-7.0	.	52.5*
COC(=O)[C@H](CCSC)NC(=O)c1cc2c(cn1)[nH]c1ccccc12	-0.1	-6.0	-1.4	2.8	4.1	27.2
CC(C)(C)c1ccc(CC(=O)N2CCC2(C)C(=O)Nc2cccc3c2CCCC3)cc1 (configuration not stated)	.	.	.	-3.0	.	.
Cc1cc(C)c(S(=O)(=O)Oc2ccccc2[N+](=O)[O-])c(C)c1	-0.8	-11.7	.	5.5	-0.2	.
CN1C(=O)N(CC(=O)c2ccc3c(c2)OCO3)C(=O)C12CCCCC2	.	.	.	-6.5	-0.3	.
O=C(CCNS(=O)(=O)c1ccccc1)N1CCN(c2ccccc2)CC1	53.8*	-9.4	7.0	0.0	0.9	-5.4
Cc1cccc(NC(=S)N/N=C/c2cccc([N+](=O)[O-])c2)c1	0.0	-26.2	9.9	.	58.0*	9.7
CCC(C(=O)Nc1ccc2[nH]ncc2c1)c1ccccc1 (configuration not stated)	-0.8	-44.0	9.3	10.5	6.8	57.0*
O=C(NCc1cccnc1)O[C@H]1CC[C@@]23CCCN2C(=O)CCC[C@H]3C1	.	.	.	-8.2	.	.
COc1ccc(/C=C2\SC(=O)NC2=S)cc1OC	143.2*	-17.7	13.9	-2.6	12.9	2.3
COc1ccccc1/C=C1\S/C(=N/NC(=O)c2cccc(Br)c2)NC1=O	141.8*	-8.8	-16.9	5.9	-8.8	27.0
COc1cccc(OCc2cc(C(=O)N3CCN(C)C(c4ccccc4)C3)no2)c1 (configuration not stated)	148.9*	-26.6	10.1	.	3.6	34.1
CCOC(=O)Cc1csc(NC(=O)c2cc(C)c(C)s2)n1	1.8	-12.9	.	21.5	3.1	.
O=C(CSc1cccc[n+]1[O-])Nc1ccccc1Oc1ccccc1	89.9*	-1.6	-6.7	-1.1	4.2	1.2
COc1ccc2c(c1)c1nc3ccccc3nc1n2Cc1ccc(OC)c(OC)c1	-0.9	-15.8	15.0	-3.9	115.7*	20.9
COc1ccc(-c2c(NC(=O)c3ccco3)oc3c(C)cccc3c2=O)cc1	0.7	-18.2	-2.6	6.1	-0.3	10.4
CCOc1ccc(N2CC(C(=O)Nc3ccc(S(=O)(=O)N4CCCCC4)cc3)CC2=O)cc1 (configuration not stated)	1.7	-10.5	-2.4	-6.3	3.7	.
Fc1ccc(C2NCCc3[nH]cnc32)cc1 (configuration not stated)	-1.1	-18.9	2.5	4.9	7.1	-7.5
SMILES	PfHsp40 yeast	PrP UTR inh	BJeLR viability	PrPC TRFRET	MazEF act	DUSP3 inh
CCn1c(=N)c(S(=O)(=O)c2ccccc2)cc2c(=O)n3ccccc3nc21	-0.7	-31.0	-3.1	-9.1	228.2*	13.9
CCC(C)[C@H](NC(=O)C1CCN(C(=O)[C@H](Cc2ccccc2)NS(=O)(=O)c2ccc(C)cc2)CC1)C(=O)O (some centres not stated)	-0.4	-22.0	5.4	-4.5	16.2	15.5
CCOC(=O)C1CCN(C(=O)Nc2ccc3nc(-c4ccco4)c(-c4ccco4)nc3c2)CC1	0.0	-11.1	-7.6	.	11.5	56.0*
O=C(COc1ccccc1)N=C1SC2CS(=O)(=O)CC2N1c1ccc(F)cc1 (configuration not stated)	0.5	11.1	0.2	-3.7	1.2	54.2*
Cc1cc(C)c(OCC(=O)Nc2ccc(NC(=O)c3ccco3)cc2)c([N+](=O)[O-])c1	-1.7	7.6	.	-12.9	1.2	-8.4
COc1ccccc1C(=O)NCCSCc1c(F)cccc1Cl	2.8	4.5	-6.8	1.6	-1.0	23.4
O=c1c2ccccc2nc(/C=C/c2ccc([N+](=O)[O-])o2)n1-c1ccc(O)cc1	-1.8	-117.2	64.4*	-4.7	42.6	-11.3
O/N=C(\c1ccc(Cl)cc1)c1cc2ccccc2o1	641.2*	-35.2	-1.3	-2.5	-6.6	25.6
CC[C@]12c3[nH]c4cc(CCC(=O)N(C)C)ccc4c3CCN1C(=O)[C@@H](CC(=O)NCCc1ccccn1)C[C@@H]2C(=O)N1CCN(C(=O)c2ccco2)CC1	0.1	-7.7	.	-5.3	1.9	.
Oc1ccc(Cc2ncc(C(F)(F)F)cc2Cl)cc1	1.0	-5.2	1.0	-3.2	-7.7	13.0
CCCc1cn(-c2ccc3c(c2)[C@@]2(CC(=O)N(C)C2c2ccccc2)C(=O)N3CC(C)C)nn1 (some centres not stated)	.	.	.	-7.6	.	.
COc1ccc(S(=O)(=O)Nc2ccc3ccccc3c2)cc1C	31.4*	-15.2	10.5	9.5	4.7	-6.6
O=C1C(=C(c2ccccc2)c2ccccc2)Nc2ccccc21	77.7*	-13.5	-2.6	-19.6	8.2	25.4
O=C(Nc1cccc(-c2csc(Nc3cccc(C(F)(F)F)c3)n2)c1)c1ccccc1	4.2	-8.8	-5.9	7.5	-3.0	7.3
COc1cccc(N2C(=O)NC(=O)/C(=C/c3ccc4c5c(cccc35)CC4)C2=O)c1	.	.	1.1	-3.5	.	50.8*
COc1ccc(C2/C=C\CN(C(=O)Nc3ccc(C(F)(F)F)cc3)CC(=O)N2Cc2ccc(F)cc2)cc1 (configuration not stated)	93.0*	-12.2	0.4	.	-2.7	14.9
CCCCN(CC)CCNC(=O)c1ccc2c(Cl)c3c(nc2c1)CCC3	-0.1	-13.0	10.0	-7.3	13.6	56.9*
COc1ccccc1NC(=O)N(CCN1CCCC1)Cc1cc2cc(C)ccc2[nH]c1=O	1.2	5.8	5.3	-9.3	1.5	.
O=C1CSC(=S)N1N=Cc1c(O)ccc2ccccc12	1.3	-7.1	.	-1.7	590.0*	.
COc1ccc(Cl)cc1NC(=O)C(OC)c1ccccc1 (configuration not stated)	-0.1	-30.4	3.6	-3.5	-1.9	16.6
O=C(O)C1CC=CCC1C(=O)Nc1ccccc1 (configuration not stated)	-1.1	-19.7	-2.7	7.6	6.2	17.1
Cc1cc(C2(c3ccc(O)c(C)c3)OC(=O)c3ccccc32)ccc1O	0.3	-17.8	-1.6	2.2	3.8	31.5
CCN1CCN(CCCNC(=O)c2ccc3c(c2)NC(=O)c2ccccc2S3)CC1	-0.7	-2.3	-5.5	-5.7	7.7	27.8
Cc1nnsc1C(=O)N/N=C/c1ccc2ccccc2c1O	-0.3	47.6	60.9*	-1.8	-27.2	13.6
